# HT1080 IDH1KD tx – toxicity to HT-1080 IDH1 knockdown cells (counter line); AID 686971; 360,000 compounds, 2% hits; Potency, µM (top dose mostly 46.1 µM), for the others: top-dose activity, negative = toxicity, most hits filed as cytotoxic; HT-1080 IDH1 knockdown viability, ATP luminescence, 48 h;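 note: 0% = DMSO wells and -100% = cell-free medium wells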
#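 Assay cells: HT-1080 with IDH1 knockdown, 750 per well, RPMI/5% FBS. Exposure: 48 h at 37 °C following 2 h pre-incubation. Read: CellTiter-Glo luminescence; fitted concentration-response, curve class assigned.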
# KB-V1 MDR tox – kills drug-selected multidrug resistant KB-V1 cells; 400,000 compounds, 3.4% hits; AID 1347076; Potency, µM (series often up to 46.1 µM), most hits filed as cytotoxic; KB-V1 MDR cells viability, CellTiter-Glo, 72 h; note: nearly all actives have a fitted effect of over 60% in size
#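 KB-V1, DMEM (no phenol red) + 10% FBS; cpd pin-transferred, titration series; 72 h, 37 degrees C; CellTiter-Glo, luminescence. Data normalized, curve-fit.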
# TDP1 cell noCPT – qHTS for Inhibitors of human tyrosyl-DNA phosphodiesterase 1 (TDP1): qHTS in cells in absence of CPT. DT40 Tdp1-/- hTDP1 cells, no CPT, ATP luminescence, 48 h. Potency, µM (series often up to 46.2 µM), inactives show at the top dose activity change, negative = growth inhibition, most hits filed as inhibitors. 420,000 compounds, 15% hits; note: nearly all actives have a fitted effect of over 55% in size
#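 Stably hTDP1-transfected Tdp1-null chicken DT40 cells were treated with library compounds minus camptothecin and grown for at least 48 hr at 37 °C, after which cellular ATP was quantified by luminescence.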
# DT40 TDP1 CPT – DT40-hTDP1 cell growth loss with CPT. chicken DT40 Tdp1-/-;hTDP1 cells + 20 nM CPT, ATP luminescence, 48 h. Potency, µM (doses to about 46.2 µM), for the others: top-dose activity change, negative = growth inhibition, most hits filed as inhibitors. 420,000 compounds, 12% hits. AID 686979; note: nearly all actives have a fitted effect of over 55% in size
#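 Chicken DT40 Tdp1-/- cells stably complemented with human TDP1 were seeded at 400 cells/well in medium containing 20 nM camptothecin, exposed to pin-transferred compounds, and grown at 37 °C for at least 48 hr. Viability was read as ATP luminescence.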
# KB-3-1 tox – KB-3-1 parental cell cytotoxicity. 400,000 compounds, 1.4% hits. Potency, µM (titrated, usually from 46.1 µM), actives largely listed as cytotoxic. KB-3-1 viability, CellTiter-Glo ATP luminescence, 72 h. AID 1347075; note: nearly all actives have a fitted effect of over 60% in size
#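 Multi-concentration cytotoxicity screen in KB-3-1 cells grown in DMEM lacking phenol red with 10% FBS. After 72 h at 37 °C with compound, ATP-dependent luminescence was recorded.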
# HT1080-NT tox – kills 2HG-producing HT-1080-NT fibrosarcoma cells; HT-1080-NT fibrosarcoma viability, CellTiter-Glo ATP luminescence, 48 h; Potency, µM (series often up to 46.1 µM), without a hit: at the highest dose activity, negative = less viability, actives largely listed as cytotoxic; 360,000 compounds, 1.6% hits; AID 686970;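 note: NT is the 2HG producing partner of a matched IDH1 knockdown line; 0% = DMSO-treated cells and -100% = media-only wells without cells; nearly all actives have a fitted effect of over 55% in size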
#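 Luminescent CellTiter-Glo readout after 48 hours of compound exposure at 37 degrees C defined viability of HT-1080-NT cells. Activity was normalized to DMSO wells and cell-free media wells; concentration-response curves were fitted and assigned curve classes.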
# Active calls of the source: *; i = inactive; ? = inconclusive; . = not tested or not shown; [ ] = remark or other dose. In the library only some 19% were active in any assay of this set; here they are far more common. Calls come from the whole dose curve; as a rule, active = well fitted curve in the direction sought with a large enough effect; inconclusive = small, poorly fitted or top-dose-only effect, or another doubt; inactive = no such curve, though single readings can be large; an effect the other way counts as inactive or inconclusive. Unless noted, % is set by controls: 0 for no effect and ±100 for the full control effect; potency is the fitted concentration of half-maximal effect.
SMILES,HT1080 IDH1KD tx,KB-V1 MDR tox,TDP1 cell noCPT,DT40 TDP1 CPT,KB-3-1 tox,HT1080-NT tox
Oc1ccccc1N=N/C(=N/Nc1ccccc1O)c1ccccc1,4%,i,?,?,i,2%
N=c1c2c(n(Cc3cccc(Cl)c3)c3c1CCC3)CCCC2,10µM*,i,1.8µM*,2.6µM*,?,6.3µM*
CN(C)c1ccc(/C=C2\C=Cc3ccccc32)cc1Cl,.,?,?,?,i,.
CSc1ccc(CCNC(=O)C2CCN(c3ncnc4c3nc3n4CCCCC3)CC2)cc1,.,.,-25%,-1%,.,.
Cn1c(SCCOc2ccccc2)nnc1-c1ccc(NC(=O)CCc2ccccc2)cc1,.,i,-11%,2%,i,.
Cc1ccc2nc3c(cc(C(N)=S)c(=N)n3CCCOC(C)C)c(=O)n2c1,11µM*,?,16µM*,16µM*,?,?
Cc1ccc(NC2=CC(=O)CC(c3ccc(Cl)cc3)C2)cc1 (configuration not stated),-5%,?,12µM*,?,i,-5%
OC(COC(c1ccccc1)c1ccccc1)CN1CCN(c2cccc(Cl)c2)CC1 (configuration not stated),?,i,?,21µM*,i,-11%
CCOc1cc(-c2ccc(OC(=O)c3ccc(C)cc3)c(OC)c2)cc(=O)c2c(C)oc(C)c12,.,.,5.2µM*,5.8µM*,.,.
CCc1ccc(C(=O)c2cn(CC(=O)Nc3ccc(F)c(F)c3)c3cc(OC)c(OC)cc3c2=O)cc1,.,i,16µM*,21µM*,i,.
CCCc1cc(=O)[nH]c(Nc2cc(C)ccc2OC)n1,.,i,-26%,-11%,i,.
O=C(CCSCCc1ccccn1)Nc1c(F)cc(F)cc1Br,2%,16µM*,-18%,-18%,i,8%
OC(c1ccccc1)c1nc2ccccc2n1Cc1c(F)cccc1Cl (configuration not stated),.,i,?,?,i,.
CSCCC(C(=O)NC1CCCC1)n1c(C2CC2)nc2ccccc21 (configuration not stated),9%,?,11%,-2%,i,3%
COc1ccc(S(=O)(=O)N(C)C[C@H]2OCc3cnnn3CCCC(=O)N([C@H](C)CO)C[C@@H]2C)cc1,0%,i,-24%,-7%,i,-2%
Oc1ccc(/C=C/c2nc(-c3ccccc3O)n(-c3ccccc3)n2)c(O)c1,.,.,?,-70%,.,.
CCOc1ccc(-c2nn(CC(=O)NC3CCCC3)c3c2cnc2ccc(C)cc23)cc1,.,i,3%,-3%,i,.
CC(C)c1cnc2c(c1SCc1ccc([N+](=O)[O-])cc1)c(=O)n(C)c(=O)n2C,.,.,8.2µM*,?,.,.
COc1ccc(NC(=O)C2Cc3c(-c4ccc5c(c4)OCO5)ccnc3O2)cc1 (configuration not stated),?,?,8.2µM*,5.2µM*,9.2µM*,?
O=C(CN1CCN(Cc2ccccc2)CC1)Nc1ccccc1-c1ccccc1,-16%,?,29µM*,26µM*,i,-14%
Cc1ccc(/C=N/NC(=O)c2ccc(-c3ccccc3)cc2)o1,-15%,?,?,-3%,i,-24%
COc1ccc(-c2nnc(C3CCN(C(=O)c4ccccc4F)CC3)o2)cc1,.,i,4.6µM*,5.2µM*,i,.
Cc1ccc(OCC(=O)Nc2nonc2-c2ccc(Br)cc2)cc1C,.,i,?,?,i,.
CCCCCC(=O)N1C[C@@H](n2cc(-c3ccc(F)cc3)nn2)[C@H](O)C[C@@H]1c1ccccc1,-22%,?,?,?,i,-18%

# Screening data from PubChem.
